Results taken from PMC4081100, “A DNA-binding-site landscape and regulatory network analysis for NAC transcription factors in Arabidopsis thaliana”.

Tests used:
Test in all cases: universal protein binding microarray (PBM); transcription factors of Arabidopsis thaliana; high values mean tight binding
[1] = target: T1, GST-ANAC092(1-176) (Arabidopsis thaliana, UniProt Q9FKA0 1-176); conditions: protein: recombinant; tags: GST; chain copies: 2; dsDNA, one strand shown
T1 sequence: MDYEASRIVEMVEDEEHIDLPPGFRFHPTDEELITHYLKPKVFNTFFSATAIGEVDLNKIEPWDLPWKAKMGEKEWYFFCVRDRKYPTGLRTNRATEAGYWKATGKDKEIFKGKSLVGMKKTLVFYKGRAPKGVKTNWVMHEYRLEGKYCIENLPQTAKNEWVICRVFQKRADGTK
Method in brief: (§1)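 For zinc-finger proteins, zinc acetate was added while GST-tagged NAC-domain, full-length or DNA-binding-domain proteins were induced in cells. Purification used glutathione–Sepharose 4B, and quantification used A280 or anti-GST western blot. Custom all-10-mer Agilent 4 × 180K arrays, made double-stranded by primer extension, each received a protein at 200 to 500 nM final in duplicate. Scoring covered gapped and ungapped 8-mers, with binding given as the normalised enrichment score (E-score).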

[2] = target: GST-NTL6(1-168) (Arabidopsis thaliana, UniProt Q9SCK6 1-168); conditions: protein: recombinant; tags: GST; chain copies: 2; dsDNA, one strand shown
GST-NTL6(1-168), sequence (Q9SCK6 1-168): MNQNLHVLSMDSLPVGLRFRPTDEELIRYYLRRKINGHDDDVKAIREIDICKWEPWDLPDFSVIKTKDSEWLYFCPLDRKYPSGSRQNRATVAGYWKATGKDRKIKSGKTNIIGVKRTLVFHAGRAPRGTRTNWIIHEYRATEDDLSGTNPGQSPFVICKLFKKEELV
Method in brief: as §1

[3] = target: T2, GST-ANAC019 NAC domain (Arabidopsis thaliana, UniProt Q9C932 14-162); conditions: protein: recombinant; tags: GST; chain copies: 2; dsDNA, one strand shown
T2 sequence: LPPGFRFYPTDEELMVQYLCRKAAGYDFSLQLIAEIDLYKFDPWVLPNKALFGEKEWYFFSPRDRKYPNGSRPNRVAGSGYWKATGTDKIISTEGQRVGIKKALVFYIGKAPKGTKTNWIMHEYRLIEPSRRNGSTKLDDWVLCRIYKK
Method in brief: as §1

[4] = target: T3, GST-ANAC055(1-171) (Arabidopsis thaliana, UniProt Q9LDY8 1-171); conditions: protein: recombinant; tags: GST; chain copies: 2; dsDNA, one strand shown
T3 sequence: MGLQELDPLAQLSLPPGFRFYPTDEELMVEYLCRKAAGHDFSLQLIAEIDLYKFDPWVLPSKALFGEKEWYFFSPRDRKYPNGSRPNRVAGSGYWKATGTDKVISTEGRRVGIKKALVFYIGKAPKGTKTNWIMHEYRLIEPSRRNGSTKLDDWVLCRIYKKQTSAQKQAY
Method in brief: as §1

[5] = target: T4, GST-ATAF1 NAC domain (Arabidopsis thaliana, UniProt Q39013 7-158); conditions: protein: recombinant; tags: GST; chain copies: 2; dsDNA, one strand shown
T4 sequence: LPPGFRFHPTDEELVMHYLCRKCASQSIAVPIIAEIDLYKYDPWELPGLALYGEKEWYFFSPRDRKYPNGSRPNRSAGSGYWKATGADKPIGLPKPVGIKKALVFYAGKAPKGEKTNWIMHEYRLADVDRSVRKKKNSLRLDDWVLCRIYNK
Method in brief: as §1

[6] = target: T5, GST-ANAC092(1-285) full length (Arabidopsis thaliana, UniProt Q9FKA0 1-285); conditions: protein: recombinant; tags: GST; chain copies: 2; dsDNA, one strand shown
T5 sequence: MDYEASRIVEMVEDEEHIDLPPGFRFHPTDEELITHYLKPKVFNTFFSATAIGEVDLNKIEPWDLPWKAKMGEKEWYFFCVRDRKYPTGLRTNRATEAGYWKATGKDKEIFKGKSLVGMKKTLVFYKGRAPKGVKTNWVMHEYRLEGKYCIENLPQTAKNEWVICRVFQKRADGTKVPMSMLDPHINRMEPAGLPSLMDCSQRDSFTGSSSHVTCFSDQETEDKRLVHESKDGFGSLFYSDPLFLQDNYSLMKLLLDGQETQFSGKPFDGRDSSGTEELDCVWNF
Method in brief: as §1

[7] = target: T6, GST-NAP(1-166) (Arabidopsis thaliana, UniProt O49255 1-166); conditions: protein: recombinant; tags: GST; chain copies: 2; dsDNA, one strand shown
T6 sequence: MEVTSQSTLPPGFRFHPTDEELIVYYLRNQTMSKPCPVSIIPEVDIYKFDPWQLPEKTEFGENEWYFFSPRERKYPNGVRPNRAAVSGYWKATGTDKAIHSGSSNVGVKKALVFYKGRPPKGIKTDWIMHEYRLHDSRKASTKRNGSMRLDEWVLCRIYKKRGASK
Method in brief: as §1

[8] = target: T7, GST-NST2(1-184) (Arabidopsis thaliana, UniProt Q9M274 1-184); conditions: protein: recombinant; tags: GST; chain copies: 2; dsDNA, one strand shown
T7 sequence: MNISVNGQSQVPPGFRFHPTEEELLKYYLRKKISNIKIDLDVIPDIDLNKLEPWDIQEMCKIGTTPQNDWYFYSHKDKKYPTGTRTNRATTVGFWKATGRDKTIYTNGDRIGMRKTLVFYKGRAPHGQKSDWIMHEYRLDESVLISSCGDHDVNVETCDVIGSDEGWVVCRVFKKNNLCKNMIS
Method in brief: as §1

[9] = target: T8, GST-NTL8 NAC domain (Arabidopsis thaliana, UniProt Q9XIN7 14-156); conditions: protein: recombinant; tags: GST; chain copies: 2; dsDNA, one strand shown
T8 sequence: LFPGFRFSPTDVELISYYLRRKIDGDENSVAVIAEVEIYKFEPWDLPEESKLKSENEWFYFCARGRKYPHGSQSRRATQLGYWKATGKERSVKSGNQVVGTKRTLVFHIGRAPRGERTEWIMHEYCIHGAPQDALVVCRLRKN
Method in brief: as §1

[10] = target: T9, GST-SND1(1-203) (Arabidopsis thaliana, UniProt Q9LPI7 1-203); conditions: protein: recombinant; tags: GST; chain copies: 2; dsDNA, one strand shown
T9 sequence: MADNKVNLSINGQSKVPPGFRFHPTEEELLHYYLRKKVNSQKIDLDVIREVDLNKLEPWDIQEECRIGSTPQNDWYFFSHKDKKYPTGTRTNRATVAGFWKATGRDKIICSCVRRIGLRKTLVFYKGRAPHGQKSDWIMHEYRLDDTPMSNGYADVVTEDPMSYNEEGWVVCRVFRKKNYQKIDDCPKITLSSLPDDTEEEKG
Method in brief: as §1

[11] = target: T10, GST-VND3 NAC domain (Arabidopsis thaliana, UniProt Q9FH59 12-162); conditions: protein: recombinant; tags: GST; chain copies: 2; dsDNA, one strand shown
T10 sequence: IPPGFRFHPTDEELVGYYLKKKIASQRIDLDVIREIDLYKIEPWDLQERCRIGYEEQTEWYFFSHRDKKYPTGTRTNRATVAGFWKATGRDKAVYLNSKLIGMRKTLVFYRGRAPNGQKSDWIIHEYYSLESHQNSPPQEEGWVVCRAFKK
Method in brief: as §1

[12] = target: T11, GST-VND7 NAC domain (Arabidopsis thaliana, UniProt Q9C8W9 9-158); conditions: protein: recombinant; tags: GST; chain copies: 2; dsDNA, one strand shown
T11 sequence: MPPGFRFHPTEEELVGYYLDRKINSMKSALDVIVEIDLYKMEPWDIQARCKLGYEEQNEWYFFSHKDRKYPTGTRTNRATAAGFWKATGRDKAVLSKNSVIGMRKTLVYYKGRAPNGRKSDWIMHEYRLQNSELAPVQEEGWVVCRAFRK
Method in brief: as §1

[13] = target: GST-WRKY1(266-371) (Arabidopsis thaliana, UniProt Q9SI37 266-371); conditions: protein: recombinant; tags: GST; dsDNA, one strand shown
GST-WRKY1(266-371), sequence (Q9SI37 266-371): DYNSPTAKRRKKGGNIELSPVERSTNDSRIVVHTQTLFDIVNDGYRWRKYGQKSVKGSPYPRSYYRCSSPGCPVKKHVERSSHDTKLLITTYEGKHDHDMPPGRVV
Method in brief: as §1

Sequence | binding signal [1] [E-score] | binding signal [2] [E-score] | binding signal [3] [E-score] | binding signal [4] [E-score] | binding signal [5] [E-score] | binding signal [6] [E-score] | binding signal [7] [E-score] | binding signal [8] [E-score] | binding signal [9] [E-score] | binding signal [10] [E-score] | binding signal [11] [E-score] | binding signal [12] [E-score] | binding signal [13] [E-score]
GTACGTCA | 0.441 | 0.0743 | 0.413 | 0.295 | 0.366 | 0.45 | 0.363 | 0.244 | 0.149 | 0.422 | 0.38 | 0.373 | 0.228
ACGTAAAG | 0.402 | 0.0957 | 0.367 | 0.317 | 0.301 | 0.421 | 0.255 | 0.319 | 0.0757 | 0.41 | 0.359 | 0.283 | 0.103
ATTACGTA | 0.459 | 0.201 | 0.474 | 0.438 | 0.404 | 0.449 | 0.47 | 0.331 | 0.134 | 0.44 | 0.468 | 0.458 | 0.0642
CGTCAAAC | 0.109 | 0.0906 | 0.0928 | 0.163 | 0.147 | 0.134 | 0.0647 | 0.159 | – | 0.198 | 0.145 | 0.129 | 0.44
ATACGTCA | 0.412 | – | 0.251 | 0.267 | 0.345 | 0.435 | 0.373 | 0.183 | – | 0.298 | 0.337 | 0.322 | 0.196
AAGTCTAC | 0.0876 | 0.202 | – | 0.158 | 0.0826 | – | – | 0.103 | – | 0.0865 | 0.0561 | 0.0651 | 0.412
AACACGTC | 0.397 | – | 0.33 | 0.325 | 0.316 | 0.428 | 0.262 | 0.0538 | – | 0.12 | 0.343 | 0.312 | 0.131
CACGTCAG | 0.336 | – | 0.261 | 0.19 | 0.203 | 0.407 | 0.154 | – | – | 0.0864 | 0.127 | 0.214 | 0.081
AAGGAAAG | 0.261 | 0.398 | 0.104 | 0.181 | 0.0767 | 0.186 | – | 0.239 | 0.467 | 0.262 | 0.0708 | 0.117 | 0.0652
GTAAGTAA | 0.246 | 0.474 | 0.0906 | 0.199 | 0.245 | 0.334 | – | 0.239 | 0.195 | 0.307 | 0.279 | 0.186 | 0.122
CACGTCAA | 0.444 | – | 0.38 | 0.324 | 0.248 | 0.448 | 0.299 | 0.252 | – | 0.313 | 0.332 | 0.278 | 0.403
TAGCGTGA | 0.441 | 0.0555 | 0.209 | 0.114 | 0.17 | 0.454 | – | 0.228 | – | 0.42 | 0.242 | 0.191 | 0.0738
TCACGTCA | 0.429 | – | 0.38 | 0.354 | 0.321 | 0.429 | 0.329 | 0.188 | – | 0.343 | 0.322 | 0.367 | 0.292
